Experimental findings from PubChem BioAssay (EPA / NIEHS) are described below.

The source holds several records for some structures; these can differ, active in one and inactive in another. The source made the active and inactive calls. Rule for the calls: active = hit-call score of the fitted dose curve at least 0.9, where 1 is the maximum; inactive = score below 0.9.

In general, AC50 refers to the concentration at which the activity in the assay is half-maximal.

Read-out in this experiment: Interleukin-8 (IL8), CXCL8 (gene 3576)
As to the kind of experiment: BSK_3C_IL8: BioMAP Diversity Plus: 3C Assay for Interleukin-8 (IL8) Biomarker Activity (AID 2283020). Conditions: primary human endothelial cells (HUVEC); actives raise or lower the signal. The method, then:
BSK_3C is a cell-based, multiplexed-readout assay that uses umbilical vein endothelium, a human vascular primary cell, with measurements taken at 24 hours after chemical dosing in a 96-well plate.BSK_3C_IL8 is an assay component measured in the BSK_3C assay. It measures IL-8 antibody related to regulation of gene expression using ELISA technology.Data from the assay component BSK_3C_IL8 was analyzed into 1 assay endpoint. This assay endpoint, BSK_3C_IL8, was analyzed with bidirectional fitting relative to DMSO as the negative control and baseline of activity. Using a type of binding reporter, gain or loss-of-signal activity can be used to understand changes in the signaling as they relate to the gene CXCL8. Furthermore, this assay endpoint can be referred to as a primary readout, because this assay has produced multiple assay endpoints where this one serves a signaling function. To generalize the intended target to other relatable targets, this assay endpoint is annotated to the cytokine intended target family, where the subfamily is interleukins.
The levels of cell surface (or secreted, indicated by the prefix "s") biomarker endpoints were measured by ELISA. Overt cytotoxicity to cells in confluent adherent cultures (all systems other than the BT system) was assessed by measuring total protein levels using sulforhodamine B (SRB) staining in parallel cultures at the time of biomarker measurements, indicated as SRB endpoints. For proliferation assays for adherent cell types, individual cell types are cultured at sub-confluence and relative cell numbers quantified by SRB staining at time points optimized for each system (48 h: 3C and CASM3C systems; 72 h: BT and HDF3CGF systems; 96 h: SAg system). SRB was performed by staining cells with 0.1% SRB after fixation with 10% TCA and reading wells at 560 nm.Viability and proliferation of PBMC (T cells) was quantified by Alamar Blue reduction for the SAg and BT systems. For PBMC viability (referred to as PBMC Cytotoxicity within the assay endpoint names), cells were plated (75,000/well in a 96-well plate) and then chemical samples added for 1 h before addition of activators, SEB and TSST-1 (20 ng/mL final concentration each). Cells were incubated for 90 h. Then, Alamar Blue (20 uL/well) (Invitrogen, Cat DAL1100) was added for 6 h, and the plates were read with a fluorescence microplate reader at 546/580 nm (excitation/emission). For PBMC proliferation, cells were plated and activated as above but incubated for only 16 h prior to addition of Alamar Blue. Plates were read after 6 h.
As to `O=C(O)c1ccc([N+](=O)[O-])cc1`, the outcome was inactive. Still for that read-out and setting: under `O=[N+]([O-])c1cc(C(F)(F)F)ccc1Cl` stands “inactive”; under `CCc1c(C)cc(N)c(CC)c1N`, “inactive”; under `CC(C)c1ccc(C(C)C)cc1`, “inactive”. Consider `Cc1ccc(O)c(C(C)(C)C)c1`, for which the AC50 is 36.5 µM (active).

For `CCCCCCCCCCCCCCCCCC(=O)OCC(CC)CCCC` (stereo not given), the outcome was inactive. Still for that read-out and setting: as for `C=C[Si](OCC)(OCC)OCC`, the entry is “inactive”; as for `O=C(O)c1cn(C2CC2)c2cc(N3CCNCC3)c(F)cc2c1=O`, “inactive”. On to `C=C(C)C(=O)O[C@H]1C[C@@H]2CC[C@@]1(C)C2(C)C`, for which the concentration at half-maximal activity (AC50) was 20 µM (active).

Take `CCCCC(CC)COC(=O)/C=C\C(=O)OCC(CC)CCCC` (stereo not given): the outcome was inactive. For the compound `BrC1CCC(Br)C(Br)CCC(Br)C(Br)CCC1Br` (stereo not given), the concentration at half-maximal activity (AC50) was 4.7 µM (active). Consider `c1ccc2c(c1)c1cccc3ccc4cccc2c4c31`, for which the result was inactive. In the case of `O=C1OC2(c3cc(Br)c(O)c(Br)c3Oc3c2cc(Br)c(O)c3Br)c2c(Cl)c(Cl)c(Cl)c(Cl)c21`, the concentration at half-maximal activity (AC50) was 13.2 µM (active). For the compound `Nc1cc([N+](=O)[O-])ccc1Cl`, the outcome was inactive. For the compound `OC1OC[C@@H](O)[C@H](O)[C@H]1O` (stereo not given in full), the result was inactive and the AC50 is 5.39 µM (active). In the case of `Cc1ccc2n[nH]nc2c1`, the outcome was inactive. For the compound `CC(C)(COC(=O)c1ccccc1)COC(=O)c1ccccc1`, the outcome was inactive. On the same count and under the same terms, under `O=C(O)c1cn(-c2ccc(F)cc2)c2cc(N3CCNCC3)c(F)cc2c1=O` stands “inactive”. Same read-out and setting: as for `CC(=O)/C=C/C1=C(C)CCCC1(C)C`, the entry is “inactive”. On the same count and under the same terms, under `CC[Si](OC(C)=O)(OC(C)=O)OC(C)=O` stands “inactive”. For `CCn1c2ccccc2c2cc(N)ccc21`, the result was inactive.

As to `C#C[C@]1(O)CC[C@H]2[C@@H]3CCC4=Cc5oncc5C[C@]4(C)[C@H]3CC[C@@]21C`, the outcome was inactive. Still for that read-out and setting: as for `C=CCOC(=O)CCC1CCCCC1`, the entry is “inactive”; as for `Nc1cc([N+](=O)[O-])ccc1O`, “inactive”. `CCC(=O)OCc1ccccc1`: the result was inactive. For `CNC[C@H](O)c1cccc(O)c1`, the result was inactive. Consider `CCCCC/C=C/C=C/C=O`, for which the half-maximal activity concentration (AC50) is 31.8 µM (active). As for `CCCCC(CC)COCCC#N` (stereo not given), the outcome was inactive. As for `c1ccc2sc(SN(C3CCCCC3)C3CCCCC3)nc2c1`, the outcome was inactive.

On to `COC(=O)c1ccc(C)cc1`, for which the outcome was inactive. Take `CCCCCCCCC=O`: the outcome was inactive. On to `O=C=NC1CCC(CC2CCC(N=C=O)CC2)CC1` (stereo not given), for which the outcome was inactive.

Regarding `NCCNCCN`, the outcome was inactive.

As for `CC(=O)Nc1ccccc1O`, the outcome was inactive. For `O=C(O)C[C@H](O)C[C@H](O)/C=C/c1c(C2CC2)nc2ccccc2c1-c1ccc(F)cc1`, the outcome was inactive.

With `CCCCCCCCCC=O`, the outcome was inactive. For the compound `CC(=O)OCCC(C)CC(C)(C)C` (stereo not given), the outcome was inactive. The same measure, in the same setting: as for `N#Cc1ccc(CC(=NNC(=O)Nc2ccc(OC(F)(F)F)cc2)c2cccc(C(F)(F)F)c2)cc1`, the entry is “inactive”. Consider `COc1cc(C=O)ccc1OC(=O)C(C)C`, for which the outcome was inactive.
